Molecules are shown by their SMILES. For some of these results: Entries with a potency or affinity are not part of this list.

Holding throughout (design): scale not given: direction of the effect not stated beside the values
Assay [1] deals with Protein translocase subunit SecA (Escherichia coli (strain K12)) (UniProt P10408). Briefly: Assay to Identify E. coli SecA ATPase Inhibitors. The class given is functional. To be noted: 30 µM.
The target in assay [2] is T1, Ubiquitin-activating enzyme e1, putative (Leishmania donovani (strain BPK282A1)) (UniProt E9BSI1).
T1 sequence (whole entry): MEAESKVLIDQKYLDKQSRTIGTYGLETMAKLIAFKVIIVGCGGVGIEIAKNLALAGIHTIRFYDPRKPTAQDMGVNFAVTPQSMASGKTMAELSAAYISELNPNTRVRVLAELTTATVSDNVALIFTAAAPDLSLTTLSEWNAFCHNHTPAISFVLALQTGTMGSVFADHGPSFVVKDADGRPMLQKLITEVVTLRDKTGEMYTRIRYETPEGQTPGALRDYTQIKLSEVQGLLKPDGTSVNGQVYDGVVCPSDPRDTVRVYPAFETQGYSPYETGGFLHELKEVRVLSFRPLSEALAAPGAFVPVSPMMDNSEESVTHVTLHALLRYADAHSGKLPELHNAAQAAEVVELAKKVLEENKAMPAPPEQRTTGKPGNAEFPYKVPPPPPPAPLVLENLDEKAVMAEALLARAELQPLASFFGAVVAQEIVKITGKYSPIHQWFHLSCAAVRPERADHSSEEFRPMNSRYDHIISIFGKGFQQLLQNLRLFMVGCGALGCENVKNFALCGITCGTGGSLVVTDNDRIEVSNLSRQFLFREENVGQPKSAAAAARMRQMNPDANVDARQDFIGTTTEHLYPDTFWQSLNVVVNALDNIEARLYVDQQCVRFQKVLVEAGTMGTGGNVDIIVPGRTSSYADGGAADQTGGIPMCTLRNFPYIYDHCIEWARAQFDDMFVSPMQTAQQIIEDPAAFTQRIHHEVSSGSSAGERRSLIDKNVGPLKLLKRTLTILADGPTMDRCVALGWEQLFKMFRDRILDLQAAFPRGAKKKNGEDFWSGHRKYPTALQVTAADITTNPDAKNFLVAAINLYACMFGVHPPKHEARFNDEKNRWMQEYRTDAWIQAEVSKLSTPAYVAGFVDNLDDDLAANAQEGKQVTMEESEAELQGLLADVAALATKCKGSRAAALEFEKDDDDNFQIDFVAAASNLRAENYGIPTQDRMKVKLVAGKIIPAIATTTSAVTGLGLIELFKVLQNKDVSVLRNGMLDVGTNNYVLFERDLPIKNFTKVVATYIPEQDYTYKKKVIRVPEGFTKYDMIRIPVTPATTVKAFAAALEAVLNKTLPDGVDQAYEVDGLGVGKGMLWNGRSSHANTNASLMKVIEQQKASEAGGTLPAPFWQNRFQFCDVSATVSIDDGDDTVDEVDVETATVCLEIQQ
Nature of the assay: Leishmania donovani Ubiquitin Activating Enzyme (LdE1). Conditions: 30 µM. The class given is functional.

The target of assay [3] is AMP-activated protein kinase, AMPK (Homo sapiens) (UniProt P54646+O43741+P54619+Q9UGJ0+Q9Y478+Q13131+Q9UGI9). Nature of the assay: AMP-dependent Kinase enzyme assay. An in vitro enzyme assay that detects ADP turnover that is directly proportional to AMPK activity. This uses naive AMPK that is activated during the assay with MK-8722. The class given is functional. To be noted: 30 µM.

For assay [4], the target named is Sialic acid-binding Ig-like lectin 9 (Homo sapiens) (UniProt Q9Y336). Nature of the assay: Hs-Siglec9 ALPHAscreen SOP 20170721. Conditions: 10 µM.
Sialic acid-binding Ig-like lectin 9 (Homo sapiens), sequence (Q9Y336 whole entry): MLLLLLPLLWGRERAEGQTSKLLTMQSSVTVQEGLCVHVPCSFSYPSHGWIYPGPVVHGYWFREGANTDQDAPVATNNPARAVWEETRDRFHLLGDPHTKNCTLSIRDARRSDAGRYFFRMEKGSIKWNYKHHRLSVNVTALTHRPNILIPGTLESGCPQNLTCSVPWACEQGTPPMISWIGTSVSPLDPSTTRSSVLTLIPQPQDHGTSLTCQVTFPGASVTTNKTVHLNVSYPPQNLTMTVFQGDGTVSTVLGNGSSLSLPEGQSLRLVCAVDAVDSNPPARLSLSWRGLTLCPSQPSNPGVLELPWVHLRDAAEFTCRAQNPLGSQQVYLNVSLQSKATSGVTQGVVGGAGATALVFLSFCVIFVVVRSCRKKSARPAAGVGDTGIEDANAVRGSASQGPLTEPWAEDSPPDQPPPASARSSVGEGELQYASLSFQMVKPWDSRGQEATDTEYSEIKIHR
A further assay deals with Trypanosoma cruzi. Nature of the assay: Trypanosoma cruzi phosphomannomutase and mannose-1-phosphate guanylyltransferase assay. Type of assay: functional. To be noted: 10 µM.
In assay [5] the target is T2, Arginase-2, mitochondrial (Homo sapiens) (UniProt P78540).
T2 sequence (whole entry): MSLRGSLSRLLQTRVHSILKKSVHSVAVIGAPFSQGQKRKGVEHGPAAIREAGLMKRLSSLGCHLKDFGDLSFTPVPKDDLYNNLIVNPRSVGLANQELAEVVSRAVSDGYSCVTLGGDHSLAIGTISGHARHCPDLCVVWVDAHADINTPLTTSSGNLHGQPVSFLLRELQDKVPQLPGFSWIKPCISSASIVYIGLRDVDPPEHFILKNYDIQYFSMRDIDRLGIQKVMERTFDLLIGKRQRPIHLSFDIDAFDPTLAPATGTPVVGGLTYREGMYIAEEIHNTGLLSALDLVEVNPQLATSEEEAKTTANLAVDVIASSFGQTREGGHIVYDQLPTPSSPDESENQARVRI
Nature of the assay: in vitro enzyme assay to detect the production of urea directly proportional to the activity of Arginase II. Further: in the data most compounds retested in dose-response had high values. The class given is functional. To be noted: 33.3 µM.

For assay [6], the target named is T3, Proteasome subunit beta (Trypanosoma cruzi) (UniProt O96673).
T3 sequence (whole entry): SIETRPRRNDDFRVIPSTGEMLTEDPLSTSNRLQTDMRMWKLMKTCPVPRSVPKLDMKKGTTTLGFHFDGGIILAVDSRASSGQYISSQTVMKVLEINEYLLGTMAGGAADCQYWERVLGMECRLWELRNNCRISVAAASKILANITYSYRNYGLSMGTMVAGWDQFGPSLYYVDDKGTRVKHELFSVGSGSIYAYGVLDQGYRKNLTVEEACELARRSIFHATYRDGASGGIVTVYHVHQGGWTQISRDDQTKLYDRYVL
Briefly: Trypanosoma cruzi proteasome chymotrypsin-like activity (TcProtChymo) assay. Further: in the data most compounds retested in dose-response had high values. Type of assay: functional. Conditions: 9.37 µM.

Another assay is filed under the species Homo sapiens. Nature of the assay: To identify inhibition of the IFN signalling (Jak-Stat) pathway via expression of an eGFP reporter gene under the control of an IFN-stimulated response element (ISRE) containing MxA promoter. The class given is functional. To be noted: 30 µM.
In assay [7] the target is T4, Tyrosyl-tRNA synthetase, putative (Trypanosoma cruzi (strain CL Brener)) (UniProt Q4DSP6).
T4 sequence (whole entry): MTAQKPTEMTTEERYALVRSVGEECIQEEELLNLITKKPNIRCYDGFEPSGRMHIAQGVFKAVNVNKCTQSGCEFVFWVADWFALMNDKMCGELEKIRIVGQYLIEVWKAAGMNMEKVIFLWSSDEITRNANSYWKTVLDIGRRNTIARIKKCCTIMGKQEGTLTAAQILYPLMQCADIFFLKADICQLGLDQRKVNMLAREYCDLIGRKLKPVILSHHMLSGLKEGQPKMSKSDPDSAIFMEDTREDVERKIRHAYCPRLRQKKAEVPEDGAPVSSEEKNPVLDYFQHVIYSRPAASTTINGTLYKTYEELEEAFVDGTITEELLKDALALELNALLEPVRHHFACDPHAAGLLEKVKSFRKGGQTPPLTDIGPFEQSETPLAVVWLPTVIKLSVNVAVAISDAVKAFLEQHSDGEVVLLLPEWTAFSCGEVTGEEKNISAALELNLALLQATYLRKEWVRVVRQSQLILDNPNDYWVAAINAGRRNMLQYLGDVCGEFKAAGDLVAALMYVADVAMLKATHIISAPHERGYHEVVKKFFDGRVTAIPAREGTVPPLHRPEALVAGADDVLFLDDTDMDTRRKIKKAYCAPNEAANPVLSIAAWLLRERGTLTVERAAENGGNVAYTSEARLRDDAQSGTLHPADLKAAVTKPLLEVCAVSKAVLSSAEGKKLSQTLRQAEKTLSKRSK
Nature of the assay: Trypanosoma cruzi tyrosyl tRNA synthetase (TcYRS) _High Tyrosine SOP. Further: in the data most compounds retested in dose-response had high values. The class given is functional. Conditions: 30 µM.

Assay [8] deals with T4, Tyrosyl-tRNA synthetase, putative (Trypanosoma cruzi (strain CL Brener)). Briefly: Trypanosoma cruzi tyrosyl tRNA synthetase (TcYRS) SOP. To be noted: 30 µM. Type of assay: functional.
The target in assay [9] is Chromo domain-containing protein 1 (Saccharomyces cerevisiae (strain ATCC 204508 / S288c) (Baker's yeast)) (UniProt P32657). Nature of the assay: ScCHD-1 Enzyme Inhibition Assay. Further: in the data most compounds retested in dose-response had high values. Conditions: 30 µM. Type of assay: functional.
Chromo domain-containing protein 1 (Saccharomyces cerevisiae (strain ATCC 204508 / S288c) (Baker's yeast)), sequence (P32657 whole entry, the tested form may be a part): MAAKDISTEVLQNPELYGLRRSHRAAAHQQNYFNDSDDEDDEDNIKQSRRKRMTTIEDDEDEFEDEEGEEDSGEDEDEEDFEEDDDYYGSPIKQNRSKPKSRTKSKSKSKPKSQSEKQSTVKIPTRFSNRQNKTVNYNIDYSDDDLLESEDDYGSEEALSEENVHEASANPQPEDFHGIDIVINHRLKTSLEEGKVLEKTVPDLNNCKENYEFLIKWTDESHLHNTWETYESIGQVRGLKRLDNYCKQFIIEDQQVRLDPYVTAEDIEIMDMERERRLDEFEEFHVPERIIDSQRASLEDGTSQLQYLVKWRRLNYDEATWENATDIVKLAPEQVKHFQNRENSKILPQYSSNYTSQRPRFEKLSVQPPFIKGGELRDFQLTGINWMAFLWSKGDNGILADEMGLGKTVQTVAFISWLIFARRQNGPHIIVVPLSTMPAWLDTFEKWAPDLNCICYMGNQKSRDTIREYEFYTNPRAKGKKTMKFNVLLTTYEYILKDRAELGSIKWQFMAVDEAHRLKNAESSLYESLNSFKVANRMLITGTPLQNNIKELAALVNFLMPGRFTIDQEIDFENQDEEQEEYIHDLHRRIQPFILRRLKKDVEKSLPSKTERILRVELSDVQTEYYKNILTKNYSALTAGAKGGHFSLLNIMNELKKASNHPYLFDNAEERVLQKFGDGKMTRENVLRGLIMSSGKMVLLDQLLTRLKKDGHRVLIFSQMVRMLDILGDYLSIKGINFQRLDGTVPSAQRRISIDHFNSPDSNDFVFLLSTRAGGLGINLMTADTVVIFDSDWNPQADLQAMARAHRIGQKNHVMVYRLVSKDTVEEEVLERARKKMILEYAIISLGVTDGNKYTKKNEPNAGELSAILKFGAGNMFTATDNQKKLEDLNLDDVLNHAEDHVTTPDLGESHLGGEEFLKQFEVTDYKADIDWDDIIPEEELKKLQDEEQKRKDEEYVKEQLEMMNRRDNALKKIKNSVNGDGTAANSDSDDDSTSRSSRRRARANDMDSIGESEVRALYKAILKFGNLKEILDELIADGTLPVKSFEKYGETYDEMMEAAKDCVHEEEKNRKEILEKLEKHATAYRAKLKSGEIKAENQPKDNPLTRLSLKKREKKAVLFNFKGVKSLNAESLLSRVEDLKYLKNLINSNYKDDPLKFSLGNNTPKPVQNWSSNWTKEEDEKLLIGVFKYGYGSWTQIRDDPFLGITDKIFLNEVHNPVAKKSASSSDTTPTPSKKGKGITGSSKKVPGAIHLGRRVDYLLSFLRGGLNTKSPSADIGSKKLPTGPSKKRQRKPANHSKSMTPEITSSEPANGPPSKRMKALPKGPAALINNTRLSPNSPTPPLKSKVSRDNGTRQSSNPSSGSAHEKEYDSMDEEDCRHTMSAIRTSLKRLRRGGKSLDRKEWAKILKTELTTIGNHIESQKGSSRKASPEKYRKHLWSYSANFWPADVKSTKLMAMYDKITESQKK

Protein translocase subunit SecA (Escherichia coli (strain K12)), sequence (P10408 whole entry): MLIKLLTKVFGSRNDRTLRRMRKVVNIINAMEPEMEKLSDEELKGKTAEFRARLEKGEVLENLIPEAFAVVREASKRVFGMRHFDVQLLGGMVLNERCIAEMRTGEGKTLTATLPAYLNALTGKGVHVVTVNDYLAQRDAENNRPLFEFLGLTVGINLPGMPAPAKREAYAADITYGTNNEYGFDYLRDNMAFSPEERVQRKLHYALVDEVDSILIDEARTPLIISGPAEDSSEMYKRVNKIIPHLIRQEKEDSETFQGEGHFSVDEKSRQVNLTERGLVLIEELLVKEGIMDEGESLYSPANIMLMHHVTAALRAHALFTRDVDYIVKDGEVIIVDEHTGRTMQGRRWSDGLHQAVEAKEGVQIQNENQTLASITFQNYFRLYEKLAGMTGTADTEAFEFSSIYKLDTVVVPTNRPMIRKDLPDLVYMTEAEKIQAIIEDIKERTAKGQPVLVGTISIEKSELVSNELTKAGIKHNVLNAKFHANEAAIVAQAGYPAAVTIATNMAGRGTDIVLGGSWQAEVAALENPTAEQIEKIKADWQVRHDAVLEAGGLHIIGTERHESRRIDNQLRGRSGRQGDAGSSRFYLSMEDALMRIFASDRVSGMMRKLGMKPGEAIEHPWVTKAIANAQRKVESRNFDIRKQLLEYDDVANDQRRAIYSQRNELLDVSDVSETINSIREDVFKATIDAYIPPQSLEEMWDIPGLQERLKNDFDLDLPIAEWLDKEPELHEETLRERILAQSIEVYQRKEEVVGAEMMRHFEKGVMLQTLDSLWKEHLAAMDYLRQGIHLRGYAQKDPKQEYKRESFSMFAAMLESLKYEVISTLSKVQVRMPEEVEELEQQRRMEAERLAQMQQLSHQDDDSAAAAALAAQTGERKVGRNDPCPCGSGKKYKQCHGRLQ

With `Cc1ccc(C(C)NC(=O)Nc2ccccc2CN2CCOCC2)o1` (stereo not drawn), the Percent Effect in [1] is -5.3%; in assay [2], 5.41%; in assay [3], -1.54%; in assay [4], 9.05%; in the assay with Trypanosoma cruzi, -2.64%; in assay [5] it was -5.21%. The Percent Effect in assay [6] was 9.19%; in the assay listed under Homo sapiens, -2.32%; in assay [7], 7.53%; in assay [8], 8.64%; in assay [9] it was -0.483%.
For the compound `Cn1cnnc1C1CCCN(C(=O)NCCOc2ccccc2)C1` (stereo not drawn), the Percent Effect in [1] is -3.04%; in assay [2], 23.4%; in [3], 1.73%; in assay [4] it was -22.3%; in the assay with Trypanosoma cruzi, 4.8%; in [5], -1.47%. Moreover, the Percent Effect was 15.9% in assay [6]; 16.1% in the assay listed under Homo sapiens; 5.71% in assay [7]; 21.2% in [8]; -12% in [9].
Take `CCOc1ncccc1NC(=O)NCC(O)c1ccccc1OC` (stereo not drawn): the Percent Effect in assay [1] is -2.5%; in [2], 22.8%; in assay [3], 4.8%; in [4], -4.05%; in the assay with Trypanosoma cruzi, 4.06%; in assay [5], 4.94%. The Percent Effect in assay [6] is 9.75%; in the assay filed under Homo sapiens, 23.4%; in assay [7] it was 3.45%; in assay [8], 21.5%; in assay [9], -7.12%.
Regarding `CS(=O)(=O)c1ccc(NC(=O)N2CCc3sccc3C2)cn1`, the Percent Effect in [1] is -2.17%; in assay [2], 10.8%; in [3], 4.69%; in [4], -4.04%; in the assay with Trypanosoma cruzi it was -3.71%; in assay [5], 1.67%. Moreover, the Percent Effect was 18.3% in assay [6]; 63.4% in the assay filed under Homo sapiens; 5.94% in [7]; 11% in assay [8]; 13.6% in assay [9].
As for `COCCN1CCC(CNC(=O)c2cc(C)cc(C)c2)C1` (stereo not drawn), the Percent Effect in assay [1] is -6.49%; in assay [2] it was 10.5%; in [3], -7.62%; in assay [4], 15.5%; with Trypanosoma cruzi it was 6.26%; in assay [5] it was -1.8%. The Percent Effect in [6] was 8.88%; in the assay listed under Homo sapiens it was -10.5%; in assay [7] it was 6.4%; in [8] it was 13.6%; in assay [9] it was -4.84%.
Consider `CCS(=O)(=O)N1CC[C@H](OC)[C@@H]1Cc1ccncc1`, for which the Percent Effect in [1] was -2.5%; in assay [2] it was 13.5%; in assay [3], -1.61%; in assay [4], -11.3%; in the assay on Trypanosoma cruzi, -4.59%; in assay [5] it was -9.87%. Also, the Percent Effect in [6] was 15.3%; in the assay filed under Homo sapiens it was 7.61%; in [7], 0%; in assay [8], 7.69%; in assay [9] it was -5.24%.
For the compound `Cc1cc(C)n(-c2cc(N3CCN(C(=O)C(C)(C)C)CC3)nc(C)n2)n1`, the Percent Effect in assay [1] is -2.73%; in assay [2], 5.33%; in [3] it was -1.22%; in assay [4], 6.39%; in the assay on Trypanosoma cruzi, 2.04%; in assay [5], 14.1%. The Percent Effect in [6] is 3.31%; in the assay filed under Homo sapiens, 26.8%; in assay [7], 0.546%; in assay [8], 3.7%; in assay [9], -5.38%.
For `c1cnc2c(c1)cc(C1CCOCC1)n2CCN1CCOCC1`, the Percent Effect in assay [1] was -3.29%; in [2], 14.9%; in assay [3], 13.1%; in assay [4] it was -5.49%; with Trypanosoma cruzi, 0.79%; in assay [5] it was -1.62%. Also, the Percent Effect in [6] was 12.5%; in the assay listed under Homo sapiens, 4.82%; in assay [7], 3.23%; in [8], 11.7%; in [9] it was -12.6%.
